Assay results from ChEMBL document CHEMBL4513216, “Probing the Open Global Health Chemical Diversity Library for Multistage-Active Starting Points for Next-Generation Antimalarials” (ACS Infect Dis, 2020).
The whole screen tested about 69,000 compounds, of which about 8,600 (12%) showed an effect of 50% or more. The sample holds strong results, similar compounds and a random draw of the others, so the mix is not that of the screen.

Tested on: Plasmodium berghei
Assay: Screen against P. berghei liver stage (PbLuc), transformed with Luciferase, at 10uM
Assay type: functional, HepG2
Settings: tested at 10 uM

SMILES	INHIBITION
Cc1cc(C(=O)N2CC[C@@]3(C[C@@H](NS(C)(=O)=O)CCO3)C2)no1	69.5%
CC(=O)NCc1cc2n(n1)CCN(Cc1ccccc1OC(F)(F)F)C2	53.8%
O=C(NCCC1CCN(CC(F)(F)F)CC1)C1COCCO1 (stereo not given)	21.8%
Cc1ncnc2c1CCN(Cc1nccs1)CC2	8.85%
COCc1nc(C(=O)OCC2CCN(c3ccccc3)C2)cs1 (stereo not given)	18.3%
Cc1cnn(CCNC(C)c2nnc(-c3ccccc3)o2)c1 (stereo not given)	54.8%
Cc1cc(C(=O)NC(C)c2nnn[nH]2)c2ccc(C)c(C)c2n1 (stereo not given)	-11.6%
CN(C)C(=O)CN1C[C@H]2CC[C@@H](C1)N(C(=O)CCCn1cncn1)C2	8.07%
Cc1c[nH]c(CN(C)C(C(=O)O)c2c(F)cccc2Cl)n1 (stereo not given)	16.5%
CC(O)(CNC(=O)c1c(F)cccc1Cl)C1CC1 (stereo not given)	9.79%
COCC(=O)N1CCC2(CCc3ccc(F)cc32)CC1	-30%
COC(=O)c1cc(C2CC2)nc2c(C#N)cnn12	25.9%
Cc1nc[nH]c1CN1CCC(C2CCN(CCc3ccccc3)C2)CC1 (stereo not given)	44.3%
CN(C)c1nc2c(c(N3CCC4(CC3)CNC(=O)C4)n1)CCCC2	84.5%
O=C(NC1CC1)C1=CC2(CCN(CC3CC3)CC2)c2ccccc21	37.1%
CCCc1nc(CN2CCOC(CNc3cccnn3)C2)cs1 (stereo not given)	58.9%
CN(C(=O)CN1CCc2nn(C)c(=O)cc2C1)c1nccs1	29%
O=C(CCCn1cncn1)NC1(c2cccc(Br)c2)CC1	27.5%
Cc1nn(C)c(C)c1-c1ccnc(N2CCCN(CC(C)C)CC2)n1	24.3%
COCCNC(=O)c1cc(-n2cccc2)ccc1Cl	22.2%
Cc1noc([C@@]23CCO[C@@H]2CCN(C(=O)c2cc(C)[nH]c2C)C3)n1	24.9%
CC1(C)[C@@H]2CC=C(CN3CCCn4nc(C(=O)O)cc4C3)[C@H]1C2	65.6%

SMILES	INHIBITION
O=C(COC1CCCC1)N1C[C@@H]2CN(Cc3ccoc3)CCO[C@@H]2C1	29.8%
CNc1cc2c(nn1)CCN(C(=O)c1cccc3c1OCO3)C2	-13.3%
CCN1CCn2c(C)cnc2C12CCN(C(=O)CC(C)C)CC2	-0.182%
CCOc1ccc(C2SCC(=O)Nc3c2c(=O)[nH]n3C(CC)CC)cc1 (stereo not given)	-19.7%
CC(C)N(C)Cc1cnc2n1CCN(Cc1ccc(F)cc1)C2	17.4%
O=C(CN(Cc1cccs1)c1ccc(F)cc1)NC1CCOCC1	37.6%
Cc1ccc(S(=O)(=O)N2CCC(Cn3cc(C(C)(C)N)nn3)CC2)s1	61.8%
Cc1cccnc1CCNCC1(O)CCCN(CC2CCCCC2)C1=O (stereo not given)	25.8%
Cc1csc2nc3n(c(=O)c12)CCN(Cc1ccccn1)CC3	1.5%
O=C(CCSc1ccccc1)NCC1CCN(Cc2ccsc2)CC1	27.6%
CCOC(=O)c1ccc(S(=O)(=O)NCC(CC)N2CCCC2)cc1 (stereo not given)	-9.2%
CCN(C)S(=O)(=O)N1CCCC(c2cccc(C(=O)O)c2)C1 (stereo not given)	-5.38%
Cc1ncsc1C(=O)N1CCN(CCC(C)C)CC1	53.7%
COc1ccc(-c2ccnc(N)c2)c(C)c1	29.1%
Cc1nc2cc(C(=O)N3C[C@@H](NS(C)(=O)=O)[C@H](C(C)C)C3)ccc2[nH]1	39%
CNC(=O)Cc1ccc(NC(=O)NCC(C)c2ncc(C)s2)cc1 (stereo not given)	14.8%
O=S(=O)(NCC(c1ccsc1)N1CCCCCC1)c1cccs1 (stereo not given)	60%
COCCOc1ncccc1NCc1nc2ccccc2n1C	-16%
COc1ncc(CN2C[C@@H]3CC[C@@](O)(c4ccc(C)cn4)[C@@H]3C2)cn1	41.2%
O=C1NCCCC12CCN(S(=O)(=O)N1CCOCC1)C2 (stereo not given)	-3.24%
CCN(C(=O)COC)C(c1cccnc1)c1ccc2c(c1)CCO2 (stereo not given)	51.8%
O=C(c1cccs1)N1CCc2ncnc(C3CCOC3)c2CC1 (stereo not given)	53.2%

SMILES	INHIBITION
Cc1nnc(SCCC(=O)N(C)Cc2ccc(F)cc2Cl)[nH]1	51.1%
CN(Cc1ccccn1)C(=O)c1nn(C)c2c1CCN(CC1CC1)C2	48.2%
Cc1csc(NC(=O)c2cnc(C3CCCN3)cn2)n1 (stereo not given)	80.9%
COC(=O)c1ccc(NC(=O)CCc2ccco2)cc1	-13.6%
CN(CCCNC(=O)c1ccc(C#N)cc1)CC(F)(F)F	21.8%
O=C(NCCO)c1cc(-c2ccc3c(c2)CCO3)n[nH]1	5.85%
CN(C)C(=O)N1Cc2ccccc2C2(CCNCC2)C1	12.4%
COCCN1CCCN(C(=O)c2oc(C)nc2C)CC1	33.4%
CCN(CCCNCc1c(C)nn(C)c1N(C)C)S(C)(=O)=O	0.58%
CN(C)c1nc(CNC(=O)Nc2cccc([S+](C)[O-])c2)cs1 (stereo not given)	12.4%
CCc1nsc(N2CCCN(CC(=O)N(C)C3CC3)CC2)n1	39.3%
CC1CCN(Cc2ccccc2CNC(=O)C2CNC(=O)N2)CC1 (stereo not given)	13.8%
Cn1cccc1C(=O)NC1CCN(c2ccc(OC(F)(F)F)cc2)CC1	64.9%
CC(C)CN1CCc2c(CN(C)Cc3ccco3)cncc2C1	-15.2%
FC(F)(F)C1CN(Cc2cccc(-c3ccccn3)c2)CCO1 (stereo not given)	4.93%
CN(Cc1cccc(O)c1)Cc1cnn(C)c1	10%
Cc1noc(C(C)N2CCN(CC(=O)N3CCCC3)CC2)n1 (stereo not given)	8.99%
COc1ccc(C2SCC(=O)N2c2ncc(C)s2)cc1 (stereo not given)	24.7%
NC(=O)c1ccc(N2CCN(Cc3c(Cl)cncc3Cl)CC2)nc1	30.7%
CNc1cc(C2CN(Cc3scnc3C)CCO2)nc(C)n1 (stereo not given)	-26.2%
O=C(c1ccoc1)N1CCN(Cc2ccccc2F)CC1	18.3%
CC(NCCCN1CCCC1=O)c1ccc(F)cc1N(C)C (stereo not given)	-2.75%

SMILES	INHIBITION
CCCC(=O)N1CCC(c2cc[nH]n2)C1 (stereo not given)	17.4%
CNC(=O)c1ncn2c1CN(CCC(C)C)S(=O)(=O)c1ccccc1-2	64.9%
CN1CCN(Cc2nnc(C3CCN(CC4CC4)CC3)n2C)CC1	-17%
CN(C)CC1CN(Cc2nc(-c3cccnc3)no2)CCO1 (stereo not given)	-50.5%
CCN(CC1CN(Cc2ncc[nH]2)CCO1)c1cccnn1 (stereo not given)	11.1%
CN1CC2(CCN(C(=O)c3cc(-n4cccn4)ccc3Cl)CC2)OC1=O	14.5%
Cc1noc(C)c1CN(C)C(=O)CCOc1ccc(Cl)cc1	2.65%
COCCCN1C(=O)c2ccc(C(=O)NCCc3c[nH]cn3)cc2C1=O	34.3%
COc1cccc(CC(=O)N2CCCN(c3ccnc(C)c3)CC2)c1	-1.25%
Cc1ccc(CN2CCOC3(COCCN(Cc4ccncc4)C3)C2)o1 (stereo not given)	14%
O=C1[C@@H]2CCN(Cc3ccccn3)C[C@@H]2OCCN1c1ccccc1	10.1%
Cc1nocc1C(=O)N1CCCC2(CCN(c3cnn(C)c3)C2=O)C1 (stereo not given)	38.5%
CC(C)[C@H]1CN(c2cnccn2)C[C@@H]1NC(=O)C1(C#N)CCOCC1	49.5%
CCC(CC)C(=O)N1CCN(Cc2cc(=O)c3ccccc3[nH]2)CC1	33.4%
CCCn1cc(C(=O)NCCC(=O)NC2CCCCC2)c(C)n1	-5.12%
Cc1nnc(NC(=O)NCC(C)N2CCOCC2)s1 (stereo not given)	2.05%
CCOc1ncccc1CNC(=O)N1CCC(n2cncn2)CC1	11.4%
COc1cc(NCC(c2ccccn2)N(C)C)ncn1 (stereo not given)	53.6%
CC(C)(C)c1nc(CN(CCO)Cc2cc(Br)ccc2F)no1	-38.2%
CCOc1nnc(CN(CC)CC(=O)NC(C)C)s1	39.9%
COCCN(Cc1ccccc1)C(=O)c1csc(-c2nnc[nH]2)n1	24.7%
CCS(=O)(=O)N1C[C@H]2CN(Cc3ccc(OC)cc3)C(=O)[C@H]2C1	-12.2%

SMILES	INHIBITION
Fc1cccc(Oc2nccnc2C2CCN(C3CCOCC3)CC2)c1	52.7%
COCC(=O)NCc1cc(=O)n2c(n1)CN(Cc1ccccc1)CCC2	25.8%
COc1ccc(CN2CCCC2c2cccc(F)c2)c(OC)c1OC (stereo not given)	16%
Cc1cnc(CN(C)C2CCCN(c3cccnn3)C2)cn1 (stereo not given)	3.19%
O=C(CCN1CCc2ccccc21)N1C[C@@H](O)[C@H](N2CCCC2)C1	56.8%
Cc1cnc(N2CCC3(CCCN3C(=O)c3ccco3)CC2)nc1	60.5%
O=C(NCc1ccc(N2CC=CC2)cc1)Nc1nnc(C2CC2)s1	3.87%
CNC(=O)COC1COC2(CCN(Cc3cccnc3OC)CC2)C1 (stereo not given)	40.5%
CC(C)c1noc(CCC(=O)NC2CCS(=O)(=O)C2)n1 (stereo not given)	-12.2%
CC(C)C(=O)N1CCCC(Cc2ncccn2)C1 (stereo not given)	32.7%
Cc1nn(C)cc1CN(C)C(=O)c1cnccn1	8.7%
COCCCC(=O)N1CCC(Nc2cccnn2)CC1	31.9%
COC(=O)CNC(=O)Cn1ccc2ccc(F)cc21	13.9%
Cc1nc(N2CCC(CC(=O)N3CCCC3)CC2)c2cnn(C)c2n1	31.2%
CC(Cn1cccn1)NC(=O)c1cccs1 (stereo not given)	-40.2%
CCOc1ccc(Br)cc1C1CCCCN1 (stereo not given)	18.4%
Cc1cnn(CC2CN(Cc3cccc(OC(C)C)c3)CCO2)c1 (stereo not given)	70.3%
Cc1noc(C)c1-c1cccc(C2CCN(S(=O)(=O)N(C)C)CC2)n1	32.4%
Cc1cc(-c2cnc(NC3CCCC3)nc2-c2ccoc2C)on1	78.5%
CN(C(=O)C1CCOCC1)[C@@H]1CCC[C@@H](N2CCOCC2)[C@@H]1O	38.2%
Cc1ccc(-c2nc(CN3CCn4c(nnc4C4CC4)C3)co2)c(C)c1	54.4%
Cc1cc(C(=O)N2CCc3nc(N4CCCC4)nc(C)c3CC2)c(C)o1	67.5%
